# Test results: PubChem BioAssay (NCATS)
# Inconclusive results are not listed. Values without a mark were called inactive. The source made the active and inactive calls. The call rests on the fitted dose curve; in most records, active means well fitted inhibition curve with a large enough effect; inconclusive means small, poorly fitted or top-dose-only effect; inactive means flat fitted curve, though single readings scatter.
# Test system: HaCat
# Test: Cytotoxic Profiling of Annotated Libraries Using Quantitative High-Throughput Screening (AID 1296008); further: nearly all actives have a fitted effect of over 60% in size
# Details: Five cell lines viability, CellTiter-Glo ATP luminescence, 48-72 h; max response: active compounds read low
# Summary of the method: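 Compounds were pin-transferred onto cells and incubated 48 or 72 hr at 37 degree Celsius, 95% humidity. CellTiter-Glo was added, plates sat 10 min at room temperature, then ATP-coupled luminescence was imaged as the viability read-out.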
# On the % scale 0 is the no-effect control and ±100 the full control effect; potency means the concentration at half of the fitted maximal effect.
Structure (SMILES),max response,Potency
N#C[C@@H]1CCCN1C(=O)CNC12CC3CC(CC(O)(C3)C1)C2,-2.22%,–
C/C(=C\CCC1(C)C2CCC(C2)C1(C)O)C(=O)O (configuration not stated),0.481%,–
C[C@H]1[C@H](O)O[C@@H]2O[C@@]3(C)CC[C@H]4[C@H](C)CC[C@@H]1[C@@]24OO3,–,6.51 µM (active)
C[C@@H]1N[C@H]2N(C1=O)c1ccccc1[C@@]2(O)C[C@@H]1C(=O)N[C@@H](C)c2nc3ccccc3c(=O)n21,1.5%,–
CC(C)CC1NC(=O)C2CC3(O)c4ccccc4NC3N2C1=O (configuration not stated),-17.2%,–
CCC(=O)O[C@H]1C(C)(C)[C@H]([C@@H](O)C(=O)OC)[C@]2(C)C(=O)[C@@]1(O)[C@H]1O[C@]13C1CC(=O)O[C@@H](c4ccoc4)[C@]1(C)CCC32 (some centres not stated),-11.6%,–
CO[C@H]1O[C@@H]2O[C@]3(C)CC[C@H]4[C@H](C)CC[C@@H]([C@H]1C)[C@@]24OO3,-0.0315%,–
CC(=O)CC1CCC(C(C)C(=O)OCC(O)CO)O1 (configuration not stated),-2.79%,–
CC(/C=C/C1=CC2=CC(=O)C(C)(O)C(O)C2=CO1)=C\C(C)CCO (configuration not stated),-24.3%,–
CC1CC(O)/C=C/C(O)C(O)CC(=O)Cc2c(Cl)c(O)cc(O)c2C(=O)O1 (configuration not stated),-4.28%,–
COc1c(C)c(OCC(O)C(C)(C)O)cc2c1COC2=O (configuration not stated),-8.24%,–
CC1=CC2/C=C(\C)CC[C@@H](O)[C@@H](O)[C@@H]3O[C@@H]3C(=O)[C@]23C(=O)N[C@@H](CC(C)C)[C@@H]3[C@@H]1C (some centres not stated),-27.7%,–
